Counter-ions that a name gives are not always drawn. ± gives the standard deviation of the averaged measurements.

In this assay the test system is E. coli TESEC Mtb Alr. Kind of assay: growth (OD600 after 10 h); higher = more growth (less inhibition). The conditions noted are these: compound 0.1 mM. Here is the method: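 TESEC Mtb Alr E. coli, or the Alr+ wild-type control, in 384-well plates with Prestwick library compounds at 0.1 mM and 1% DMSO, across arabinose induction levels of 1E3 to 1E7 nM. Growth is read as OD600 after 10 h at 37 °C in triplicate biological replicates.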

Where [1] appears, read: arabinose 1000 nM, raw OD600 reference: median of DMSO wells 0.294, cell-free background 0.041.
Setting [2] is: arabinose 10000 nM, raw OD600 reference: median of DMSO wells 0.264, cell-free background 0.041.
Where [3] appears, read: arabinose 100000 nM, raw OD600 reference: median of DMSO wells 0.201, cell-free background 0.041.
Where [4] appears, read: arabinose 1000000 nM, raw OD600 reference: median of DMSO wells 0.193, cell-free background 0.041.
Where [5] appears, read: arabinose 10000000 nM, raw OD600 reference: median of DMSO wells 0.146, cell-free background 0.041.

`Cc1nc2ccccn2c(=O)c1CCN1CCC(C(=O)c2ccc(F)cc2)CC1` [Pirenperone]: the growth is, setting by setting: under setting [1], 0.272 ± 0.0064; under setting [2], 0.268 ± 0.013; under setting [3], 0.208 ± 0.043; under setting [4], 0.178 ± 0.0069; under setting [5], 0.147 ± 0.007.
Taken in the same sequence, the figures for `CC(=O)c1ccc(S(=O)(=O)NC(=O)NC2CCCCC2)cc1` [Acetohexamide] were 0.284 ± 0.0099, 0.242 ± 0.0032, 0.191 ± 0.024, 0.162 ± 0.0024 and 0.156 ± 0.0038.
The like results for `O=C1CC2(CCCC2)CC(=O)N1CCCCN1CCN(c2ncccn2)CC1` [Buspirone hydrochloride] were, in that order, 0.274 ± 0.0095, 0.2798 ± 0.0023, 0.184 ± 0.028, 0.198 ± 0.011 and 0.134 ± 0.0058.
Taken in the same sequence, the figures for `C[C@H]1O[C@@H](O[C@H]2[C@@H](O)C[C@H](O[C@H]3[C@@H](O)C[C@H](O[C@H]4CC[C@@]5(C)[C@H](CC[C@@H]6[C@@H]5C[C@@H](O)[C@]5(C)[C@@H](C7=CC(=O)OC7)CC[C@]65O)C4)O[C@@H]3C)O[C@@H]2C)C[C@H](O)[C@@H]1O` [Digoxin] were 0.282 ± 0.01, 0.275 ± 0.0083, 0.2 ± 0.0092, 0.176 ± 0.0061 and 0.136 ± 0.0037.
With `N#Cc1cc(NC(=O)C(=O)O)c(Cl)c(NC(=O)C(=O)O)c1` [Lodoxamide], the growth under setting [1] worked out at 0.315 ± 0.006; the growth under setting [2] stood at 0.2862 ± 0.0018; the growth under setting [3] was found to be 0.173 ± 0.0062; the growth under setting [4] was 0.205 ± 0.013; the growth under setting [5] was found to be 0.134 ± 0.0054.
The like results for `COc1ccc(C(Cl)=C(c2ccc(OC)cc2)c2ccc(OC)cc2)cc1` [Chlorotrianisene] were, in that order, 0.306 ± 0.018, 0.2565 ± 0.0023, 0.189 ± 0.013, 0.208 ± 0.013 and 0.168 ± 0.049.
Taken in the same sequence, the figures for `N#CC(c1ccc(Cl)cc1)c1c(Cl)cc(-n2ncc(=O)[nH]c2=O)cc1Cl` (stereo not given) [Diclazuril] were 0.0423 ± 0.004, 0.0402 ± 0.0002, 0.0425 ± 0.0014, 0.0405 ± 0.00045 and 0.0479 ± 0.0017.
Taken in the same sequence, the figures for `CCCCOc1cc(C(=O)NCCN(CC)CC)c2ccccc2n1` [Dibucaine] were 0.281 ± 0.0065, 0.26283 ± 0.00023, 0.208 ± 0.0075, 0.154 ± 0.0091 and 0.174 ± 0.0038.

The values above are taken from the supplement of paper PMC9262897, “Low-cost anti-mycobacterial drug discovery using engineered E. coli” (Nature Communications, 2022).
